POLK inh – qHTS for Inhibitors of Polymerase Kappa | DNA polymerase kappa (Homo sapiens), Q9UBT6 | purified Pol kappa, fluorescent DNA synthesis assay, 10 min | Potency, µM (titrated, usually from 107 µM), for inactives: at the top dose activity, negative = inhibition, usual class: inhibitors | 0.53% of 400,000 active | AID 588579, 2011; note: potency is the fitted concentration of half-maximal effect; % is set by controls: 0 for no effect and ±100 for the full control effect
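Inhibition of 10 nM Pol kappa is measured by a fluorescent read-out at 0 and 10 min following addition of 50 nM substrate (final), with a 15-min room-temperature compound preincubation.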
PI5P4K alpha inh – qHTS for Inhibitors of phosphatidylinositol 5-phosphate 4-kinase (PI5P4K). PI5P4Kalpha enzyme, ADP-Glo luminescence, 60 min; hits give low values. max response, %. 1.2% of 330,000 active. Phosphatidylinositol 5-phosphate 4-kinase type-2 alpha (Homo sapiens), P48426; active = max response of -50% or lower; inconclusive = between -30% and -50%; inactive = -30% or higher; note: value at the top dose of about 77 µM; % is set by controls: 0 for no effect and ±100 for the full control effect
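Quantitative HTS of the MLSMR library against PI5P4Kalpha with substrate. ATP added last at 5 microM final; room temperature, 60 minutes. Remaining ATP depleted, ADP converted and read as luminescence.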
POLH inh – qHTS for Inhibitors of Polymerase Eta | DNA polymerase eta (Homo sapiens), Q9Y253 | recombinant Pol eta, fluorescent DNA replication assay | Potency, µM (highest dose often 114 µM), inactives show at the top dose activity change, negative = inhibition, actives largely listed as inhibitors | 1.2% of 390,000 active | AID 588591, 2011; note: potency is the fitted concentration of half-maximal effect; % is set by controls: 0 for no effect and ±100 for the full control effect
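Pol eta (10 nM) was preincubated with compounds for 15 min at room temperature, after which fluorescent replication substrate (50 nM final) was added to start the reaction. Fluorescence was read kinetically at 0 and 10 min.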
POLI inh – qHTS for Inhibitors of Polymerase Iota | DNA polymerase iota (Homo sapiens), Q9UNA4 | Pol iota fluorescent replication assay, 10 min | Potency, µM (top dose mostly 115 µM), for the others: at the top dose activity, negative = inhibition, actives largely listed as inhibitors | 1% of 390,000 active | AID 588590, 2011; note: potency is the fitted concentration of half-maximal effect
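Pol iota at 10 nM preincubated 15 min with compounds at room temperature; reaction started with fluorescent substrate, 50 nM final. Fluorescence read kinetically at 0 and 10 min; buffer-only wells as negative control.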
FEN1 inh – qHTS Assay for the Inhibitors of Human Flap endonuclease 1 (FEN1); P39748; Recombinant FEN1 flap cleavage, fluorescence, 15 min; Potency, µM (top dose mostly 114 µM), for inactives: at the top dose activity change, negative = inhibition, actives largely listed as inhibitors; 0.35% of 390,000 active; AID 588795, 2011; note: potency is the fitted concentration of half-maximal effect; % is set by controls: 0 for no effect and ±100 for the full control effect; nearly all actives have a fitted effect of over 65% in size
Target sequence (P39748 whole entry, looked up): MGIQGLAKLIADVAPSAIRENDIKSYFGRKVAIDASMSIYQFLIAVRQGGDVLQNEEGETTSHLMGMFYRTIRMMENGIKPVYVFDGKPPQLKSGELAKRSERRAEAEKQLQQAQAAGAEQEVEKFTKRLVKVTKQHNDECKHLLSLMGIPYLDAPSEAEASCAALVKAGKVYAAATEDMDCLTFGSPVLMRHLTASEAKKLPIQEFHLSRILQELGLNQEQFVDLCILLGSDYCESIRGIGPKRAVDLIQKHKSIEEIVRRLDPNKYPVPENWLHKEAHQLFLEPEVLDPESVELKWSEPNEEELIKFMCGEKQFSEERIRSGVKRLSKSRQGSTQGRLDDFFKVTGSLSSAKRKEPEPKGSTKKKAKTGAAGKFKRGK
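Reaction started by adding substrate (50 nM final) to 10 nM enzyme after 15 min room-temperature compound preincubation. Reads at 0 and 15 min, with data normalized and fitted to a four-parameter Hill equation.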
POLB inh – qHTS Assay for Inhibitors of DNA Polymerase Beta; P06746; Pol beta primer extension/strand displacement, fluorescence kinetic; Potency, µM (titrated, usually from 114 µM), for inactives: at the highest dose activity change, negative = inhibition, actives largely listed as inhibitors; 1.3% of 340,000 active; AID 485314, 2010; note: potency is the fitted concentration of half-maximal effect; % is set by controls: 0 for no effect and ±100 for the full control effect
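Curves were derived by four-parameter Hill fits of normalized qHTS data. The kinetic fluorescent primer-extension read was taken at 0 and 10 min after 50 nM substrate, following a 15 min room-temperature preincubation of 10 nM enzyme with compounds.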
The depositor's hits bear a star; [ ] = another dose, or the depositor's remark. Most compounds without a hit are left out; they make up all but 2.8% or so of the library. Unless noted, calls come from the whole dose curve; as a rule, active = well fitted curve in the direction sought with a large enough effect; inconclusive = small, poorly fitted or top-dose-only effect, or another doubt; inactive = no such curve, though single readings can be large; an effect the other way counts as inactive or inconclusive.

COc1ccc(OC)c(C(=O)CSc2ncc3c(n2)-c2ccccc2N(Cc2ccccc2C)S3(=O)=O)c1 was read as POLK inh 0.6%, POLH inh -21.2%, POLI inh 16.4%, FEN1 inh 20.2% and POLB inh 4.6%.
Screening CC1c2cc3c(cc2CCN1C(=O)c1cccc(F)c1)OCCCO3 (centres undefined) returned POLK inh 0.4%, PI5P4K alpha inh 4.8, POLH inh -6.9%, POLI inh 3.9%, FEN1 inh 14.5% and POLB inh -14.0%.
`O=C(N/N=C1/CC2CCC1C2)c1cc2ccccc2cc1O` (centres undefined) gave POLK inh -9.2%, PI5P4K alpha inh -56.0*, POLH inh -3.9%, POLI inh 6.2%, FEN1 inh -5.7% and POLB inh -24.1%.
For O=C1Nc2c(c(=O)[nH]c(=O)n2-c2ccccc2)C1(NS(=O)(=O)c1ccc(Cl)cc1)C(F)(F)F (centres undefined) the results were POLK inh -11.5%, POLH inh -15.9%, POLI inh inconclusive, FEN1 inh 1.3% and POLB inh 5.9%.
Screening S=c1[nH]nc(-c2cccc(Cl)c2)n1/N=C/c1ccc(-c2ccccc2Br)o1 returned POLK inh -0.3%, PI5P4K alpha inh -2.1, POLH inh inconclusive, POLI inh 3.4%, FEN1 inh 10.6% and POLB inh 21.7%.
Screening COc1ccc(-c2cc(-c3ccco3)[nH]c(=O)c2C#N)cc1OC returned POLK inh 79.4µM*, PI5P4K alpha inh -24.1, POLH inh 56.2µM*, POLI inh 10µM*, FEN1 inh inconclusive and POLB inh inconclusive.
`CCN(CC)c1nc2ccccc2n2cnnc12` gave POLK inh -6.8%, PI5P4K alpha inh -0.3, POLH inh -4.3%, POLI inh 89.1µM*, FEN1 inh -11.6% and POLB inh 7.5%.
Cc1cc(=O)[nH]c(SCC(=O)N2CCc3ccccc3C2)n1 was read as POLK inh 0.0%, POLH inh -12.6%, POLI inh 20.8%, FEN1 inh 0.8% and POLB inh 1.0%.
COc1ccc(NC(=O)C2CCN(C3=NS(=O)(=O)C(c4ccc(C)c(C)c4)=C3C)CC2)c(OC)c1 was read as POLK inh -15.2%, POLI inh -7.1%, FEN1 inh 4.3% and POLB inh -2.4%.
Screening Cc1cc(NC(=O)c2cc(-c3ccccn3)nc3c(Cl)cccc23)no1 returned POLK inh 0.0%, PI5P4K alpha inh -23.8, POLH inh -21.9%, POLI inh -5.0%, FEN1 inh 3.0% and POLB inh -25.7%.
Screening CN1CCN(S(=O)(=O)c2ccc(NC(=S)NC(=O)c3ccc(Cl)cc3)cc2)CC1 returned POLK inh -26.2%, PI5P4K alpha inh -51.4*, POLH inh inconclusive, POLI inh inconclusive, FEN1 inh -14.3% and POLB inh -3.5%.
For O=c1[nH]c2ccc(S(=O)(=O)Nc3cc(Cl)ccc3O)cc2o1 the results were POLK inh inconclusive, POLH inh 89.1µM*, POLI inh inconclusive, FEN1 inh -5.7% and POLB inh inconclusive.
For COCC(C)n1c(SCC(=O)N2CCc3ccccc3C2)nc2ccccc2c1=O (centres undefined) the results were POLK inh -11.5%, PI5P4K alpha inh -9.7, POLH inh -7.6%, POLI inh 117.1%, FEN1 inh -4.7% and POLB inh -0.7%.
`CCOC(=O)c1ccc(NC(=O)C2CCCN(c3ccc(Sc4ccc(C)cc4)nn3)C2)cc1` (centres undefined) gave POLK inh -23.1%, POLH inh -11.3%, POLI inh 26.5%, FEN1 inh -0.3% and POLB inh 5.1%.
Screening O=C1CC(c2ccco2)CC(O)=C1C=Nc1cc(Cl)cc(Cl)c1 (centres undefined) returned POLK inh 70.8µM*, PI5P4K alpha inh -28.7, POLH inh inconclusive, POLI inh inconclusive, FEN1 inh inconclusive and POLB inh 39.8µM*.
`CCOc1ccc(CCNC(=O)C(CCC(N)=O)NC(=O)OCc2ccccc2)cc1OCC` (centres undefined) gave POLK inh -12.1%, PI5P4K alpha inh 3.1, POLH inh -13.0%, POLI inh 46.8%, FEN1 inh 3.2% and POLB inh 3.2%.
Screening COc1ccc(/C=N/NC(=O)c2[nH]c3ccc(Br)cc3c2-c2ccccc2)c(C(=O)O)c1OC returned POLK inh 1.8%, PI5P4K alpha inh -16.2, POLH inh 31.6µM*, POLI inh inconclusive, FEN1 inh inconclusive and POLB inh inconclusive.
Screening Cc1csc2nc3cc(C(N)=O)ccc3c(=O)n12 returned POLK inh 11.8%, PI5P4K alpha inh -7.7, POLH inh -12.8%, POLI inh 17.6%, FEN1 inh -3.8% and POLB inh 1.2%.
Cc1ccc(NC(=O)COc2cccc(/C=C3\SC(=S)N(CCC(=O)O)C3=O)c2)cc1Cl was read as POLK inh 79.4µM*, PI5P4K alpha inh 0.6, POLH inh 44.7µM*, POLI inh 50.1µM*, FEN1 inh 0.0% and POLB inh inconclusive.
CCCCC(CC)CNC(=O)C(Cc1ccccc1)NS(=O)(=O)c1ccc2c(c1)CCC(=O)N2 (centres undefined) was read as POLK inh -8.3%, PI5P4K alpha inh -11.4, POLH inh 0.8%, POLI inh 7.5%, FEN1 inh 11.8% and POLB inh -4.1%.
Screening COc1ccccc1CNc1ncnc2ccc(-c3ccccc3C#N)cc12 returned POLK inh 5.0%[60.1 µM].
Screening Cc1cc(NC(=O)CN2CCC(C)CC2)nc2c1c(=O)oc1ccccc12 returned POLK inh 89.1µM*, POLH inh -16.6%, POLI inh inconclusive, FEN1 inh 16.6% and POLB inh -1.1%.
For Cc1cccc(C(=O)NC2CCN(CC(=O)Nc3ccccc3Cl)CC2)c1 the results were POLK inh 1.3%, PI5P4K alpha inh 4.5, POLH inh -12.8%, POLI inh 134.4%, FEN1 inh 3.6% and POLB inh 1.8%.
Screening COc1ccc(C(=O)N/N=C\C(C)=C\c2ccccc2)cc1OC returned POLK inh -42.2%, PI5P4K alpha inh 6.8, POLH inh 4.5%, POLI inh -26.1%[58.9 µM] and FEN1 inh -4.3%.
For C[N+](C)(C)CCN1CCc2ccccc21 the results were PI5P4K alpha inh -0.8.

Assay outcomes (PubChem)
